This note sets out measurements from PubChem BioAssay (NCI).

About 83,000 compounds went through this panel and 20% of them were active in at least one assay; those are over-represented in the sample as a whole.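 Cells were grown in 96-well plates and exposed to the test compound at a single concentration for 48 hours; results are reported as percent growth, with values below 10 considered active.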 A number with no mark means an inactive call. The source made the active and inactive calls.

The subject of the first test is LOX IMVI melanoma. The experiment in a line: NCI-60 one-dose screen, 48 h (100 = growth as untreated, 0 = no growth, -100 = all killed). The settings on record: 10 µM unless noted.
Regarding `CC(C)CNc1nc(N=[N+]=[N-])nc(NCC(C)C)n1`, the growth is 72.6% [100 µM].

Turning to `CCCCCCCSc1ncnc2[nH]ncc12`, the growth is 65.9%.

As for `COC(=O)[C@H](Cc1cn(C)cn1)NC(=O)[C@H](Cc1ccccc1)NC(=O)Nc1cc(C(F)(F)F)cc(C(F)(F)F)c1`, the growth is -84.7% [100 µM] (active).

On to `CC[N+](CCCCCCCCCC[N+](CC)(c1ccccn1)c1ccccn1)(c1ccccn1)c1ccccn1`, for which the growth is -54.4% (active).

Take `CCCCCCC(CC#N)(CCC)CCCC` (stereo not given): the growth is 89.8%.

In the case of `O=C1NC(=O)/C(=C\c2ccco2)S1`, the growth was 91.5%.

Turning to `Cc1sc2nc3c4ccccc4c(NCCCN(C)C)nn3c(=O)c2c1C`, the growth was -39% (active).

Regarding `COc1ccc([N+](=O)[O-])c(S(=O)(=O)c2ccc(Cl)cc2)n1`, the growth was 10.7%.

With `COc1ccc(NC(=O)c2ccccc2-c2ccccc2)c(C(N)=O)c1`, the growth was 36.9%.

With `CCCCCc1c(C)[nH]c(/C=C2\N=C(c3ccc[nH]3)C=C2Oc2ccccc2)c1C`, the growth was -90% [100 µM] (active).

Take `COc1ccc(NC(=O)[C@@H]2C[C@H]2c2ccccc2)c(C(N)=O)c1`: the growth was 93.6%.

As for `COc1cc(-c2n[nH]nc2-c2ccccn2)cc(OC)c1OC`, the growth is 98.5%.

Take `COC(=O)[C@H](Cc1cnc[nH]1)NC(=O)[C@@H](NC(=O)Nc1cc(C(F)(F)F)cc(C(F)(F)F)c1)C(C)C`: the growth was -84.5% [100 µM] (active).

In the case of `O=C1C(=O)/C(=C/c2ccccc2)CCCCCC/C1=C/c1ccccc1`, the growth is -73.5% (active).

Turning to `O=C(Nc1ccc(Cl)cc1)Nc1nc2ccc(OC(F)(F)F)cc2o1`, the growth is 103%.

With `COc1ccc(N2CCN(CC(=O)N3CCN(c4nnc(-c5ccccc5)c(-c5ccccc5)n4)CC3)CC2)cc1`, the growth is 44.6%.

In the case of `CCCCCCCCCCCCCCCCNC(=O)Nc1ccc2ccccc2c1`, the growth is 101%.

Take `FCc1ncc(-c2ccc(C(F)(F)F)cc2)c(NC2CCCCCC2)n1`: the growth is -52.6% [100 µM] (active).

`O=Cc1ncc(-c2ccc(C(F)(F)F)cc2)c(NC2CCCCCC2)n1`: the growth is -73.4% [100 µM] (active).

On to `COC(=O)[C@H](Cc1cn(C)cn1)NC(=O)[C@@H](NC(=O)Nc1cc(C(F)(F)F)cc(C(F)(F)F)c1)C(C)C`, for which the growth is -79.5% [100 µM] (active).

On to `CSc1nc(-c2ccc(O)cc2O)c2c(=O)[nH]c(Nc3ccc(S(=O)(=O)Nc4nc(C)cc(C)n4)cc3)nc2n1`, for which the growth was 99%.

As to `CC(C)OP(=O)(OC(C)C)c1ncc(-c2ccc(C(F)(F)F)cc2)c(NC2CCCCCC2)n1`, the growth was -63.3% [33.3 µM] (active).

Consider `NS(=O)(=O)c1ccc(-n2nc(-c3ccc(Br)cc3)ccc2=O)cc1`, for which the growth was 68.1% [100 µM].

Take `CC1CC=CCC1C1OCC(C)(C)CO1` (stereo not given): the growth is 69.9%.

`N[C@H](CS)C(=O)O`: the growth is 100%.

As to `CCCCCc1c(C)[nH]c(/C=C2\N=C(c3ccc[nH]3)C=C2Oc2ccc(Cl)cc2)c1C`, the growth was -69.2% [100 µM] (active).

With `[N-]=[N+]=NCc1ncc(-c2ccc(C(F)(F)F)cc2)c(NC2CCCCCC2)n1`, the growth is 82.2% [50 µM].

Turning to `COc1ccc(-c2nnc3c4[nH]cnc4ncn23)c(OC)c1`, the growth was 5.63% (active).

With `C1CCC(C(CC2CCCCN2)C2CCCCC2)CC1` (stereo not given), the growth is -95.5% (active).

For `CCOC(=O)c1sc(NC(=O)COc2cccc(/C=C3\Cc4ccc(Cl)cc4C3=O)c2)nc1C`, the growth was 97.7%.

In the case of `CCCCCCCC[Si](OCC)(OCC)OCC`, the growth is 103%.

In the case of `CCOc1cc(CCNS(=O)(=O)c2ccc(C)cc2)c(C(C)=O)cc1OCC`, the growth was 87.1% [100 µM].

With `CC(=O)c1ccc(NS(=O)(=O)c2ccc([N+](=O)[O-])cc2)cc1`, the growth was 98.8%.

For `COC(=O)[C@H](CCCCNC(=O)OCc1ccccc1)NC(=O)[C@@H](NC(=O)Nc1cc(C(F)(F)F)cc(C(F)(F)F)c1)C(C)C`, the growth was -83.3% [100 µM] (active).

`O=C(/C=C/c1c(-c2ccccc2)[nH]c2ccccc12)S(=O)(=O)c1ccccc1`: the growth is 56.5%.

As for `CCOC(=O)C(C(=O)OCC)C1CCCCC1`, the growth was 110%.

For `CNc1nc(NC2CCCC2)nc(Sc2ccc(OC)cc2)n1`, the growth was 22.4% [100 µM].

For `O=c1sc2ncnc3ncn1c32`, the growth was 12.7%.

`Cc1nn2c(/C=C3/C(=O)Nc4cc(Cl)ccc43)c(-c3ccccc3)nc2s1`: the growth is -33.3% (active).

As for `Nc1nc2c(nnn2Cc2ccc(Cl)c(Cl)c2)c(=O)[nH]1`, the growth is 93.9%.

For another test, the system named is SK-MEL-28 melanoma. The test is described as above. The settings on record: 10 µM unless noted.
As to `CC(C)CNc1nc(N=[N+]=[N-])nc(NCC(C)C)n1`, the growth is 76.9% [100 µM].

Consider `CCCCCCCSc1ncnc2[nH]ncc12`, for which the growth is 106%.

In the case of `COC(=O)[C@H](Cc1cn(C)cn1)NC(=O)[C@H](Cc1ccccc1)NC(=O)Nc1cc(C(F)(F)F)cc(C(F)(F)F)c1`, the growth is -96.6% [100 µM] (active).

For the molecule `CC[N+](CCCCCCCCCC[N+](CC)(c1ccccn1)c1ccccn1)(c1ccccn1)c1ccccn1`, the growth was 15.1%.

As to `CCCCCCC(CC#N)(CCC)CCCC` (stereo not given), the growth was 104%.

With `O=C1NC(=O)/C(=C\c2ccco2)S1`, the growth was 113%.

As to `Cc1sc2nc3c4ccccc4c(NCCCN(C)C)nn3c(=O)c2c1C`, the growth was -87.5% (active).

For the molecule `COc1ccc([N+](=O)[O-])c(S(=O)(=O)c2ccc(Cl)cc2)n1`, the growth is 82%.

For `COc1ccc(NC(=O)c2ccccc2-c2ccccc2)c(C(N)=O)c1`, the growth is 59.7%.

As to `CCCCCc1c(C)[nH]c(/C=C2\N=C(c3ccc[nH]3)C=C2Oc2ccccc2)c1C`, the growth was -95.1% [100 µM] (active).

For `COc1ccc(NC(=O)[C@@H]2C[C@H]2c2ccccc2)c(C(N)=O)c1`, the growth is 96.7%.

In the case of `COc1cc(-c2n[nH]nc2-c2ccccn2)cc(OC)c1OC`, the growth was 120%.

With `COC(=O)[C@H](Cc1cnc[nH]1)NC(=O)[C@@H](NC(=O)Nc1cc(C(F)(F)F)cc(C(F)(F)F)c1)C(C)C`, the growth was -96.1% [100 µM] (active).

As to `O=C1C(=O)/C(=C/c2ccccc2)CCCCCC/C1=C/c1ccccc1`, the growth was 94.9%.

As to `O=C(Nc1ccc(Cl)cc1)Nc1nc2ccc(OC(F)(F)F)cc2o1`, the growth was 108%.

As to `COc1ccc(N2CCN(CC(=O)N3CCN(c4nnc(-c5ccccc5)c(-c5ccccc5)n4)CC3)CC2)cc1`, the growth is 71.3%.

As to `CCCCCCCCCCCCCCCCNC(=O)Nc1ccc2ccccc2c1`, the growth is 108%.

On to `FCc1ncc(-c2ccc(C(F)(F)F)cc2)c(NC2CCCCCC2)n1`, for which the growth is 33.6% [100 µM].

As for `O=Cc1ncc(-c2ccc(C(F)(F)F)cc2)c(NC2CCCCCC2)n1`, the growth is -71.4% [100 µM] (active).

As to `COC(=O)[C@H](Cc1cn(C)cn1)NC(=O)[C@@H](NC(=O)Nc1cc(C(F)(F)F)cc(C(F)(F)F)c1)C(C)C`, the growth was -96.5% [100 µM] (active).

In the case of `CSc1nc(-c2ccc(O)cc2O)c2c(=O)[nH]c(Nc3ccc(S(=O)(=O)Nc4nc(C)cc(C)n4)cc3)nc2n1`, the growth was 97.8%.

As to `CC(C)OP(=O)(OC(C)C)c1ncc(-c2ccc(C(F)(F)F)cc2)c(NC2CCCCCC2)n1`, the growth is -74.5% [33.3 µM] (active).

Turning to `NS(=O)(=O)c1ccc(-n2nc(-c3ccc(Br)cc3)ccc2=O)cc1`, the growth was 80.9% [100 µM].

In the case of `CC1CC=CCC1C1OCC(C)(C)CO1` (stereo not given), the growth was 105%.

Consider `N[C@H](CS)C(=O)O`, for which the growth is 125%.

For `CCCCCc1c(C)[nH]c(/C=C2\N=C(c3ccc[nH]3)C=C2Oc2ccc(Cl)cc2)c1C`, the growth was -52.4% [100 µM] (active).

With `[N-]=[N+]=NCc1ncc(-c2ccc(C(F)(F)F)cc2)c(NC2CCCCCC2)n1`, the growth is 98.1% [50 µM].

As for `COc1ccc(-c2nnc3c4[nH]cnc4ncn23)c(OC)c1`, the growth is 84.7%.

With `C1CCC(C(CC2CCCCN2)C2CCCCC2)CC1` (stereo not given), the growth was -84.8% (active).

With `CCOC(=O)c1sc(NC(=O)COc2cccc(/C=C3\Cc4ccc(Cl)cc4C3=O)c2)nc1C`, the growth was 118%.

In the case of `CCCCCCCC[Si](OCC)(OCC)OCC`, the growth is 104%.

For the molecule `CCOc1cc(CCNS(=O)(=O)c2ccc(C)cc2)c(C(C)=O)cc1OCC`, the growth is 108% [100 µM].

As to `CC(=O)c1ccc(NS(=O)(=O)c2ccc([N+](=O)[O-])cc2)cc1`, the growth was 123%.

Turning to `COC(=O)[C@H](CCCCNC(=O)OCc1ccccc1)NC(=O)[C@@H](NC(=O)Nc1cc(C(F)(F)F)cc(C(F)(F)F)c1)C(C)C`, the growth is -86.3% [100 µM] (active).

As for `O=C(/C=C/c1c(-c2ccccc2)[nH]c2ccccc12)S(=O)(=O)c1ccccc1`, the growth is 72.5%.

In the case of `CCOC(=O)C(C(=O)OCC)C1CCCCC1`, the growth is 106%.

`CNc1nc(NC2CCCC2)nc(Sc2ccc(OC)cc2)n1`: the growth is 46.4% [100 µM].

Regarding `O=c1sc2ncnc3ncn1c32`, the growth is 99.6%.

Take `Cc1nn2c(/C=C3/C(=O)Nc4cc(Cl)ccc43)c(-c3ccccc3)nc2s1`: the growth is -49.4% (active).

For `Nc1nc2c(nnn2Cc2ccc(Cl)c(Cl)c2)c(=O)[nH]1`, the growth is 111%.
